Cycloheximide cs – Cycloheximide Counterscreen for Small Molecule Inhibitors of Shiga Toxin; cell reporter, cycloheximide protein synthesis inhibition counterscreen; max response, %; 300,000 tested, 12% active; AID 2314, 2010; in the data active means max response mostly above about 13%, no sharp cut-off; inactive means mostly below about 14%; further: read at 38.3 µM for the half of the compounds with a filed dose; 0% is about no effect
SARS PLP yeast – qHTS of Yeast-based Assay for SARS-CoV PLP | S. cerevisiae expressing SARS-CoV PLpro, growth rescue | Potency, µM (titrated, usually from 32.9 µM), inactives show at the highest dose activity, positive = growth rescue, most hits filed as activators | 330,000 tested, 0.19% active; further: potency means the concentration at half of the fitted maximal effect; 0% is about no effect; nearly all actives have a fitted effect of over 55% in size
Pf growth 96h – Primary qHTS for delayed death inhibitors of the malarial parasite plastid, 96 hour incubation; Potency, µM (top dose mostly 28.7 µM), for the others: top-dose activity change, negative = inhibition, actives largely listed as inhibitors; P. falciparum luciferase reporter growth, 96 h; AID 504834, 2011; 320,000 tested, 6.9% active; active means well fitted inhibition curve with a large enough effect; inconclusive means small, poorly fitted or top-dose-only effect, or another doubt; inactive means no such curve, though single readings can be large or run the other way; further: potency means the concentration at half of the fitted maximal effect; on the % scale 0 is the no-effect control and ±100 the full control effect
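Parasite growth measured via integrated firefly luciferase reporter in P. falciparum. Infected erythrocytes at 2% hematocrit, 0.05% parasitemia final were treated 96 hours at 37 C under 5% CO2, and luminescence was read.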
Pf growth 48h – Primary qHTS for delayed death inhibitors of the malarial parasite plastid, 48 hour incubation; 310,000 tested, 5.9% active; Potency, µM (series often up to 28.7 µM), for the others: at the top dose activity change, negative = inhibition, most hits filed as inhibitors; AID 504832, 2011; P. falciparum luciferase growth in erythrocytes, 48 h; active means well fitted inhibition curve with a large enough effect; inconclusive means small, poorly fitted or top-dose-only effect, or another doubt; inactive means no such curve, though single readings can be large or run the other way; further: potency means the concentration at half of the fitted maximal effect; on the % scale 0 is the no-effect control and ±100 the full control effect
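Here the parasites carry a stable luciferase gene and grow inside erythrocytes in Albumax-based RPMI medium with compound for one erythrocytic cycle. Activity is scored as loss of luminescent signal.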
NS1 function inh – qHTS Assay for Inhibitors of Influenza NS1 Protein Function | 270,000 tested, 0.4% active | AID 2326, 2010 | Potency, µM (series often up to 46.1 µM), for inactives: at the top dose activity, positive = more growth; further: potency means the concentration at half of the fitted maximal effect; actives are rising curves; nearly all actives have a fitted effect of over 50% in size
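Compounds were scored for reversing the slow growth caused by influenza A NS1 in S. cerevisiae, measured by optical density at 600 nm. Assay medium contained 2% galactose at pH 6.0; NS1-free yeast of the same strain were the positive control.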
Shiga toxin inh – A qHTS for Small Molecule Inhibitors of Shiga Toxin; inhibition, % at 38.7 µM; 290,000 tested, 9.2% active; Vero cells, Shiga toxin protein synthesis inhibition reporter; in the data active means inhibition mostly above about 28%, no sharp cut-off; inactive means mostly below about 43%; further: 0% is about no effect
* = called active by the depositor; ? = inconclusive; . = not tested or not shown; [ ] = remark or other dose. Shown are actives, neighbours in structure and some others; about 21% of the full set was active somewhere. Unless noted, the call rests on the fitted dose curve.

SMILES	Cycloheximide cs	SARS PLP yeast	Pf growth 96h	Pf growth 48h	NS1 function inh	Shiga toxin inh
CCc1ccccc1N(C(=O)c1cccs1)C1C=CS(=O)(=O)C1 (stereo not drawn)	-3	16%	?	?	-2%	2
COC(=O)c1ccc(Cn2nc(-c3ccc(C)cc3)ccc2=O)cc1	-3	-1%	26%	38%	-5%	3
N#C/C(=C\c1c[nH]c2ccccc12)C(=O)c1ccc(O)c(O)c1	.	.	.	.	25%	.
N#Cc1c(/N=C/c2cccs2)sc2c1CCCCC2	35*	-14%	.	354%	-91%	86*
CCc1ccc([C@@H]2C[C@H]3CN(Cc4ccccc4OC)C(=O)[C@]34CCCN24)cc1	-2	-1%	?	5.9µM*	-1%	-5
CN(Cc1cnccn1)Cc1nc(Cc2ccccc2Cl)no1	1	0%	20%	-6%	2%	-6
FC(F)(F)c1cc(Oc2ccccc2Cl)nc(-c2ccccn2)n1	1	-3%	42%	37%	-54%	-4
FC(F)(F)c1cccc(Cn2nnnc2-c2cc(Cl)cc(Cl)c2)c1	-3	-8%	?	35%	-58%	-5
CC1=C/C(=N\OS(=O)(=O)c2ccccc2)C(C)=CC1=O	8.3*	-46%	4.1µM*	.	-147%	18
O=C(C[C@@H](c1ccccc1)N1CCCCC1)c1ccccc1	.	.	.	.	-6%	.
CC[n+]1c(/C=C2/C=C(C)CC(C)(C)C2)sc2ccc(OC)cc21	17	-15%	36%	0.37µM*	-7%	43
C=C(C)COc1ccc2c(C)c(CC(=O)N3C[C@H]4C[C@@H](C3)c3cccc(=O)n3C4)c(=O)oc2c1C	-1	-7%	12µM*	?	-1%	-5
O=C1NC2(CCCCCC2)N=C1c1ccc(Br)cc1	10	-3%	38%	25%	.	-3
CC1=C(C(=O)OC2CCCCCCC2)C(c2cc3c(cc2Br)OCO3)CC(=O)N1 (stereo not drawn)	3	-14%	.	10µM*	?	-7
O=C(O)c1cc(N=Nc2ccc([As](=O)(O)O)cc2)ccc1O	.	.	.	.	-3%	.
Cc1ccc(-c2nsc3c(N4CCN(C(=O)c5ccco5)CC4)ncnc23)cc1	30*	?	-6%	20%	3.5µM*	71*
Cc1cccc(OCCCC(=O)Nc2ccc(S(=O)(=O)Nc3onc(C)c3C)cc2)c1C	-2	-3%	-10%	-12%	-38%	-4
COC(=O)C(Cc1ccc(OC(=O)c2ccccc2Cl)cc1)N1Cc2ccccc2C1=O (stereo not drawn)	22*	-4%	48%	87%	17%	38
Oc1ccc(Cl)cc1C1=Nc2ccccc2N=C(c2ccco2)C1	-4	-7%	3%	?	10%	21
COc1ccccc1CCCNC(=O)C1CCC(=O)N(CCc2cccc(F)c2)C1 (stereo not drawn)	10	3%	27%	-6%	0%	16
C[N+]1(CC2COC3(CCCCC3)O2)CCCCC1 (stereo not drawn)	-3	-6%	-15%	?	2%	10
O=C(Nc1cccn2ncnc12)c1cccc(C(F)(F)F)c1	24*	-4%	202%	447%	.	44
CC(=O)Nc1cccc(NC(=O)CSc2nc(=O)n(CCN3CCOCC3)c3c2CCCC3)c1	.	3%	-3%	6%	.	.
CCC(C)n1c(-c2cccs2)nc2nc3ccccc3nc21 (stereo not drawn)	-2	-3%	.	?	-93%	17
O=C1N=C(N2CCCCC2)S/C1=C\c1ccccc1F	22*	-18%	?	-1%	-38%	61*
Cc1ccc(NC2CCCN(C(=O)c3cccc(-c4ncc[nH]4)c3)C2)cc1C (stereo not drawn)	-1	-2%	10µM*	?	-7%	-4

Assay outcomes as filed in PubChem BioAssay.
